We go through 12 compounds from PubChem BioAssay (Tox21).

Results filed as inconclusive are left out. Values without a mark were called inactive. Calls of active or inactive are those of the source. Unless noted, the call rests on the fitted dose curve; in most records, active means well fitted curve in the direction sought with a large enough effect in the repeat runs; inconclusive means weak or mixed curves; inactive means no such curve, though single readings can be large; an effect the other way counts as inactive or inconclusive.

Test [1] has as its target Retinoic acid receptor RXR-alpha (Homo sapiens) (UniProt P19793). As to the kind of experiment: qHTS assay to identify small molecule agonists of the RXR signaling pathway (AID 1159527; calls by dose curve; further: nearly all actives have a fitted effect of over 35% in size). The gist of the method:
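Cells plated at 2,000/well, rested 5 hr at 37 C, pin-dosed with DMSO compound solutions, incubated 16 hr, then loaded with B/G FRET substrate for 2 hr at RT before dual-emission fluorescence reading.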

A short description of test [2]: qHTS assay to identify small molecule agonists of the RXR signaling pathway - cell viability counter screen (AID 1159529).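 Further: HEK 293T cells carrying an RXR-alpha UAS beta-lactamase reporter; series mostly up to about 77 µM; nearly all actives have a fitted effect of over 50% in size.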 The gist of the method: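 Steps: seed RXR-alpha-UAS-bla HEK 293T cells in assay medium containing 2% charcoal-stripped FBS; incubate 5 hr; add compounds in DMSO; incubate 16 hr at 37 C; after the bla read, add CellTiter-Glo and read luminescence at 30 min.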

Test [3] can be described thus: qHTS assay to identify small molecule antagonists of the retinoid acid receptor (RAR) signaling pathway - cell viability counter screen (AID 1159551). Further: nearly all actives have a fitted effect of over 35% in size. The gist of the method: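 Viability of C3RL4 cells is quantified from ATP by luminescence after 6 h treatment at 37 C with compounds and 1 uM retinol.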
On the technique in general: qHTS replaces the single test concentration by a dilution series.

Test [4] in a line: qHTS assay to identify small molecule antagonists of the estrogen related receptor (ERR) signaling pathway from Tox21 library - cell viability counter screen (AID 1224834). Further: nearly all actives have a fitted effect of over 30% in size. The gist of the method:
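In this quantitative HTS format, ERR cells receive compounds in DMSO and are incubated for 17.5 h at 37 C. Live-cell protease activity is then detected with CellTiter-Fluor.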

Test [5] is described as follows: qHTS assay to identify small molecule antagonists of the constitutive androstane receptor (CAR) signaling pathway - cell viability counter screen (AID 1224837). Further: series mostly up to about 92 µM; nearly all actives have a fitted effect of over 45% in size. The gist of the method: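 In quantitative HTS format, compounds at 15 concentrations were applied to HepG2 cells double-transfected with hCAR and CYP2B6-2.2kb under 50 nM CITCO stimulation; live-cell protease activity was read after 23 hr via CellTiter-Fluor.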

For test [6], the target named is Nuclear receptor subfamily 1 group I member 3 (Homo sapiens) (UniProt Q14994). As to the kind of experiment: qHTS assay to identify small molecule antagonists of the constitutive androstane receptor (CAR) signaling pathway (AID 1224838). Further: nearly all actives have a fitted effect of over 40% in size. The gist of the method:
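CITCO-stimulated (50 nM final) HepG2 cells stably transfected with hCAR and CYP2B6-2.2kb luciferase were exposed to compounds at 15 concentrations for 24 h at 37 C/5% CO2. A luciferase reagent was added and luminescence recorded after 30 min.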

For test [7] the target is unchanged. As to the kind of experiment: qHTS assay to identify small molecule agonists of the constitutive androstane receptor (CAR) signaling pathway (AID 1224839).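 Further: HepG2 cells stably carrying human CAR and a CYP2B6 luciferase reporter; series mostly up to about 92 µM; nearly all actives have a fitted effect of over 15% in size.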 The gist of the method:
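Cells were plated and incubated 4 hrs, then dosed with compounds at 15 concentrations. PK11195 was added to 0.75 uM final. After 24 hrs at 37 C, luciferase luminescence was measured.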

Test [8] can be described thus: qHTS assay to identify small molecule antagonists of the estrogen related receptor signaling pathway with the pleiotropic PPARgamma coactivator (PGC) from Tox21 10K library - cell viability counter screen (AID 1224840; active means well fitted cell-killing curve with a large enough effect in the repeat runs, not every such curve was filed as active; further: nearly all actives have a fitted effect of over 40% in size). The gist of the method:
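Viability counter screen, PGC/ERR cells: 17.5 h compound exposure at 37 C, CellTiter-Fluor fluorescence endpoint.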

Test [9] in a line: qHTS assay to identify small molecule antagonists of the estrogen related receptor signaling pathway with the pleiotropic PPARgamma coactivator (PGC) from Tox21 10K library (AID 1224841; call rule not given here; further: series mostly up to about 92 µM; actives are mostly falling curves and most rising ones were filed inactive; nearly all actives have a fitted effect of over 50% in size). The gist of the method: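 In the PGC/ERR line, DMSO solutions of test chemicals are pin-delivered to 2,000 cells/well six hours after dispensing. Following eighteen hours' incubation, One-Glo reagent is added and luminescence recorded.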

The nature of test [10]: qHTS assay to identify small molecule agonists of the estrogen related receptor signaling pathway with the pleiotropic PPARgamma coactivator (PGC) from Tox21 10K library (AID 1224842). Further: nearly all actives have a fitted effect of over 15% in size. The gist of the method:
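PGC/ERR reporter cell line, 2,000 cells per well, incubated 6 h at 37 C before 23 nL compound in DMSO was added. After 18 h at 37 C, One-Glo luminescence read following 30 min at room temperature.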

A short description of test [11]: qHTS assay to identify small molecule antagonists of the retinoic acid receptor (RAR) signaling pathway (AID 1159552; further: nearly all actives have a fitted effect of over 50% in size). The gist of the method: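 Retinol at 1 uM final stimulated RARE-luciferase expression in C3RL4 cells exposed to test compounds for 6 hr at 37 C. Reduced luminescence, read 30 min after detection reagent, indicated pathway antagonism.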
Test [12] in a line: qHTS assay to identify small molecule agonists of the retinoic acid receptor (RAR) signaling pathway (AID 1159553). The gist of the method: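 Compounds dissolved in DMSO were pinned onto C3RL4 cells seeded the previous day, and plates were held 6 hr at 37 C. RARE-driven luciferase output was then read by luminescence.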
Test [13] can be described thus: qHTS assay to identify small molecule agonists of the constitutive androstane receptor (CAR) signaling pathway - cell viability counter screen (AID 1224836). Further: series mostly up to about 92 µM; nearly all actives have a fitted effect of over 45% in size. The gist of the method:
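Cells were seeded and incubated 4 hrs. Compounds were added across 15 concentrations together with PK11195 at 0.75 uM final. Plates were incubated 23 hrs at 37 C. CellTiter-Fluor was added and fluorescence measured.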

Test [14] has as its target Luciferin 4-monooxygenase (Photinus pyralis) (UniProt P08659). As to the kind of experiment: qHTS assay to identify small molecule inhibitors of firefly luciferase (AID 1224835). Further: nearly all actives have a fitted effect of over 25% in size. Further: potency means the concentration at half of the fitted maximal effect. The gist of the method:
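Biochemical qHTS: compounds run as interplate titrations against purified firefly enzyme, with D-luciferin and ATP each at its KM concentration. Light output recorded by CCD imaging.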

A short description of test [15]: qHTS assay to identify small molecule antagonists of the estrogen related receptor (ERR) signaling pathway - cell viability counter screen (AID 1224818). Further: series mostly up to about 46 µM. The gist of the method:
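Cytotoxicity check run alongside the ERR antagonist screen: cells exposed to test compounds 17.5 h at 37 C, viability taken as CellTiter-Fluor fluorescence intensity.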

Test [16] in a line: qHTS assay to identify small molecule antagonists of the estrogen related receptor signaling pathway with the pleiotropic PPARgamma coactivator (PGC) cell viability counter screen (AID 1224822; further: series mostly up to about 46 µM). The gist of the method: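 Viable cell signal (CellTiter-Fluor, 30 min, 37 C/5% CO2) was measured in PGC/ERR cells after a 17.5 h compound incubation.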

Sequence of Retinoic acid receptor RXR-alpha (Homo sapiens) (P19793 whole entry, looked up): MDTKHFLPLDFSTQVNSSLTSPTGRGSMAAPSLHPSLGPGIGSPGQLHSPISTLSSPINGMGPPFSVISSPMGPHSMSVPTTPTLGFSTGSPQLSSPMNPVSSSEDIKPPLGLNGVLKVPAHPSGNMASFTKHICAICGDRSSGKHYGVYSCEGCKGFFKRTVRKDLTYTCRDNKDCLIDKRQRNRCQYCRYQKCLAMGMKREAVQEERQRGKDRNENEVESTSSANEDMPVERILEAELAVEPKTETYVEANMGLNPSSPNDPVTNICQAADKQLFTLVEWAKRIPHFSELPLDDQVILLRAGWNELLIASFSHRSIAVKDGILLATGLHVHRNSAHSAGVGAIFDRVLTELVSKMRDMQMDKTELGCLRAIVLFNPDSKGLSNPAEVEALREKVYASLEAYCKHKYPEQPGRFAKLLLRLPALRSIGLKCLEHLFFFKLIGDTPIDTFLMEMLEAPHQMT
Sequence of Nuclear receptor subfamily 1 group I member 3 (Homo sapiens) (Q14994 whole entry, looked up): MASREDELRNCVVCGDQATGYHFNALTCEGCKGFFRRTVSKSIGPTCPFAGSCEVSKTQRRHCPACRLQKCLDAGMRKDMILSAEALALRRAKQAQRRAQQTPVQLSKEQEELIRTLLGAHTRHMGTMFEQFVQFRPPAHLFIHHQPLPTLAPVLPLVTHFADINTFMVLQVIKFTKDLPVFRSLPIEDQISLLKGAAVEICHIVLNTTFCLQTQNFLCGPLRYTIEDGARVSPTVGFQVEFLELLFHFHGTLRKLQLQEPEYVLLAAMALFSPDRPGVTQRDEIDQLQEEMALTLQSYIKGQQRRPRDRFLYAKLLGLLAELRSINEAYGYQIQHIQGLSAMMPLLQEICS
Sequence of Luciferin 4-monooxygenase (Photinus pyralis) (P08659 whole entry, looked up): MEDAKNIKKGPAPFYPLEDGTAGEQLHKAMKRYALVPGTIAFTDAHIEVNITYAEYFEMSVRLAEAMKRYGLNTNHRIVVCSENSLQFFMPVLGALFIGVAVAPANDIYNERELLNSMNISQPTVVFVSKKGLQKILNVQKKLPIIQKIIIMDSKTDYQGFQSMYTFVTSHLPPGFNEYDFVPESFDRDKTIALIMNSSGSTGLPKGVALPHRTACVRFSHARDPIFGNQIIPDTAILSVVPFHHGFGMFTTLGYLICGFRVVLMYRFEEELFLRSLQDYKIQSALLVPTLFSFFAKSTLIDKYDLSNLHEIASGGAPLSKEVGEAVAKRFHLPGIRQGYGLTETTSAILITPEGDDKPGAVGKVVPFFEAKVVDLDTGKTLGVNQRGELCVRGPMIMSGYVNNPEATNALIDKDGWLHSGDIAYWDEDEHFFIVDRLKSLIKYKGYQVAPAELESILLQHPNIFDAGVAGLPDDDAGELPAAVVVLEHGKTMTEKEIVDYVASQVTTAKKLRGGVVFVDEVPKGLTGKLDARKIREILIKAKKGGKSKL

Consider `CC(C)CCCCOC(=O)c1ccccc1C(=O)OCCCCC(C)C`, for which the Potency result in test [1], in [4], in [5], in test [7] and in [9] was “inactive” throughout. The compound was classed as inactive in test [2], in test [3], in [6], in test [8] and in test [10].
On to `BrCc1cccc(Oc2ccccc2)c1`, for which the compound was called inactive in test [2], in test [3], in test [11], in test [6], in test [8] and in test [10]. In addition, the Potency result in [12], in [4], in test [13], in test [5] and in test [9] was “inactive” each time.
`CN(C)C(=O)CNC(=O)Cc1ccccc1`: the Potency entry in [1], in test [4], in test [14], in test [13], in test [5] and in [7] was “inactive” in each case. Besides, the compound was called inactive in test [2], in test [6] and in test [8].
Take `CC(C)c1ccc2cc(C(C)C)ccc2c1`: the Potency entry in [1], in test [4], in test [13] and in test [5] was “inactive” in each case. The compound was classed as inactive in test [2], in [11] and in [8]. Moreover, in test [14], the Potency is 15.9 µM (active).
Regarding `CCCCCCCCCC(C)=O`, the Potency entry in [1], in test [4], in [14], in test [13], in test [5] and in test [7] was “inactive” in each case. Moreover, the result in [2], in test [11], in test [6] and in test [8] was inactive.
`COP(=O)(OC)OC(c1ccc(Cl)cc1)P(=O)(OC)OC` (stereo unspecified): the Potency entry in test [1], in [4], in [14], in [13], in test [5] and in [7] was “inactive” in each case. In [9], the Potency entry was “inactive”. For the same compound, the outcome in test [2], in [11], in [6], in test [8] and in test [10] was inactive.
Regarding `COc1cc(C(=S)N2CCOCC2)cc(OC)c1OC`, the Potency entry in test [1], in [4], in test [13], in test [5], in [7] and in test [9] was “inactive” throughout. Also, the compound was classed as inactive in test [2], in test [6], in test [8] and in test [10].
On to `O=C(O)c1cc(Br)c(O)c(Br)c1`, for which the Potency entry in [1], in test [4], in test [14], in test [13], in [5] and in test [9] was “inactive” each time. The result in [2], in test [11], in test [8] and in [10] was inactive.
As to `On1nnc2ccccc21`, the compound was classed as inactive in [2], in test [3], in test [6], in test [8] and in test [10]. Further, the Potency result in test [4], in [14], in [13], in [5], in test [7] and in [9] was “inactive” each time.
As to `COc1ccc(-c2cc(=O)c3c(O)cc(O[C@@H]4O[C@H](CO[C@@H]5O[C@@H](C)[C@H](O)[C@@H](O)[C@H]5O)[C@@H](O)[C@H](O)[C@H]4O)cc3o2)cc1O`, the call in test [2], in test [3], in test [11], in [8] and in test [10] was inactive. The Potency entry in test [12], in test [13], in test [5] and in [9] was “inactive” throughout.
Turning to `CCOC(=O)c1ncn2c1CN(C)C(=O)c1cc(F)ccc1-2`, the compound was called inactive in test [2], in [3], in test [15], in test [16] and in test [8]. Besides, the Potency entry in test [4], in [14], in test [13], in test [5] and in test [7] was “inactive” throughout.
On to `O=C(CS(=O)Cc1ccco1)NC/C=C\COc1cc(CN2CCCCC2)ccn1` (stereo unspecified), for which the compound was called inactive in [2], in test [3], in test [6], in [8] and in [10]. For the same compound, the Potency result in [4], in [14], in test [13], in test [5], in test [7] and in test [9] was “inactive” throughout.
